In PubChem BioAssay AID588501 (NMMLSC, 2011):
In all, about 360,000 compounds went through this assay and about 420 (0.12%) were called active. Cut-off read from the data, not from the text of the source: active = inhibition above about 30%; inconclusive = no clear call, values can overlap the other calls; inactive = below that. For the sample, actives were picked, then their nearest neighbours and some compounds at random.

Molecular target: Lethal factor (Bacillus anthracis) (UniProt P15917)
Experiment: Bacillus anthracis LF protease inhibitors, primary screen, biochemical, multiplex microsphere, MLPCN library (AID 588501); note: plate controls were buffer without enzyme for full effect and enzyme alone for no effect
Settings: multiplex microsphere protease cleavage assay, at 10 µM, hits give high values

SMILES	inhibition
COc1ccc(OCC(=O)NCCc2ccc(S(N)(=O)=O)cc2)cc1	-1.2% (inactive)
COc1ccc(C2=NS(=O)(=O)N(C)C(C(=O)N3CCCCC3)=C2)cc1	-0.5% (inactive)
COc1ccc(CC(=O)NC(C)c2ccc(Cl)c(Cl)c2)cc1S(=O)(=O)N1CCOCC1 (stereo not given)	1.2% (inactive)
CCN(Cc1ccccc1)C(=O)CCS(=O)(=O)c1ccc2c(c1)oc(=O)n2C	0.5% (inactive)
CCOc1ccccc1-c1nc(CN2CCC(C(=O)N3CCOCC3)CC2)c(C)o1	0.2% (inactive)
O=C(COc1ccc2c(C(F)(F)F)cc(=O)oc2c1)Nc1ccc2c(c1)OCCO2	-1.9% (inactive)
Cc1ccc(OCC(=O)N2CCN(C(=O)c3cccnc3)CC2)cc1	-7.8% (inactive)
CCCn1nnnc1NC(=O)COc1ccc(Cl)cc1C	-6.9% (inactive)
O=C(CC(c1ccccc1)c1cc(Cl)ccc1O)NCCN1CCOCC1 (stereo not given)	-5.6% (inactive)
C=CC[C@H](CC(=O)OC(C)(C)C)C(=O)OC[C@H]1CCCN1C(=O)[C@H](CC=C)CC(=O)N(CCO)Cc1ccccc1	1.8% (inactive)
Cc1cc(Br)ccc1NC(=O)CN(C)C(=O)CN1C(=O)NC2(CCCC2)C1=O	1.3% (inactive)
Cc1cccc(C)c1-n1nnnc1C(CCc1ccccc1)N1CCN(C/C=C/c2ccccc2)CC1 (stereo not given)	-0.9% (inactive)
COC(=O)C1(C(=O)OC)C/C=C\CN(S(=O)(=O)c2ccccc2[N+](=O)[O-])CCC1	-1.4% (inactive)
COc1ccccc1CNC(=O)c1cc(-c2cc(F)ccc2OC)n[nH]1	-4.6% (inactive)
O=S(N1CCCCCC1)C12CC3CC(CC(C3)C1)C2 (stereo not given)	-5.3% (inactive)
COc1cc(Cl)ccc1OCc1cc(C(=O)N2CC[C@@H]3CCCC[C@H]3C2)no1	0.9% (inactive)
CC1(C(=O)NS(=O)(=O)Cc2cccc(Cl)c2)CCN1C(=O)Cc1ccc(Cl)cc1Cl (stereo not given)	-5.7% (inactive)
COc1cc2c(cc1OC)C(/C=C/c1ccco1)=NCC2	-4.6% (inactive)
COc1cc2c(cc1OC)C(C)N(S(=O)(=O)c1cnc(Cl)c(Cl)c1)CC2 (stereo not given)	3.2% (inactive)
C=C1C(=O)[C@]23C[C@H]1CCC2[C@@]1(C)C(C[C@@H]3O)[C@](C)(C(=O)O)CC[C@@H]1O (stereo not given in full)	6% (inactive)
CCOC(=O)C1CCCN(C(=O)c2ccc(N(C)C)cc2)CC1 (stereo not given)	-1.5% (inactive)
Cc1ccccc1N1CCN(C2CCCN(C(=O)c3ocnc3C)C2)CC1 (stereo not given)	-3.3% (inactive)
O=C(Nc1cccc(F)c1)c1coc(=O)c(Br)c1	0.1% (inactive)

SMILES	inhibition
O=C(COC(=O)CNC(=O)C1CCCCC1)Nc1cccc(F)c1	-8.5% (inactive)
O=C(O)C1CCCN(CCC=C(c2ccccc2)c2ccccc2)C1 (stereo not given)	-6.7% (inactive)
Cc1ccc(CSCC2Nc3ccc(C(=O)N4CCN(c5ccc(F)cc5)CC4)cc3NC2=O)cc1 (stereo not given)	-0.9% (inactive)
O=C(COc1ccc(S(=O)(=O)N2CCCC2)cc1[N+](=O)[O-])N1CCCCC1	-2.5% (inactive)
CCc1ccccc1NC(=O)CSc1nnc(CCNC(=O)OC(C)(C)C)o1	-3.1% (inactive)
NNc1nc2c(Cl)cccc2s1	-1.6% (inactive)
COc1ccc(-c2[nH][nH]c(=O)c2NC(=O)c2ccc([N+](=O)[O-])cc2)cc1	6.4% (inactive)
COC(=O)[C@H]1Cc2cnoc2C[C@]1(C)C(=O)O	4.2% (inactive)
CC(O)CN(Cc1ccc(Cl)cc1)CC(C)O (stereo not given)	0.1% (inactive)
NCCCCCC(=O)N/N=C/c1ccc2nccnc2c1	43.2% (active)
COc1cc(/C=C2\SC(=S)N(Nc3ncc(C(F)(F)F)cc3Cl)C2=O)cc(OC)c1OC	61.6% (active)
Cc1cc(S(=O)(=O)NC2CCCC2)ccc1-n1cnnn1	35.6% (active)
O=S(=O)(c1cccc(S(=O)(=O)N2CCC(n3nnc4ccccc43)CC2)c1)N1CCCCC1	4.7% (inactive)
Cc1onc(-c2ccccc2Cl)c1C(=O)NCCn1ccc2ccccc21	53.9% (active)
CS(=O)(=O)N(CC(=O)N1CCOCC1)c1cccc(Cl)c1Cl	-5.7% (inactive)
CC(=O)c1ccc(N2C(=NC(=O)C(C)C)SC3CS(=O)(=O)CC32)cc1 (stereo not given)	-2.5% (inactive)
O=C(NNC1=NCCC1)c1cccc(S(=O)(=O)N2CCCCC2)c1	-3.2% (inactive)
O=C(COc1ccc(Cl)cc1)NCc1nnc(SCC(=O)NCC2CCCO2)o1 (stereo not given)	-1% (inactive)
COC(c1ccccc1)c1nnc(CCC(=O)N2CCN(CCOc3ccccc3)CC2)o1 (stereo not given)	0.2% (inactive)
COc1ccccc1OCCC(=O)OCC(=O)NCc1ccccc1	-1.1% (inactive)
Cc1cccc(N2CCN(C(=O)CCS(=O)(=O)c3ccc4c(c3)NC(=O)C(C)S4)CC2)c1C (stereo not given)	-3% (inactive)
CC(=NNC(=S)N1CCCCCC1)c1ccccn1	50% (active)
Cc1ccc(NC(=O)CSCC(=O)N2CCOCC2)cc1	-4.8% (inactive)

SMILES	inhibition
OCC1(Cc2ccccc2C(F)(F)F)CCN(Cc2cccc3cnccc23)CC1	-3.3% (inactive)
COc1cc(-c2nnc(Cn3cc(C(F)(F)F)ccc3=O)o2)cc(OC)c1OC	11.3% (inactive)
COc1ccc(NC(=S)N2CCc3cc(OC)c(OC)cc3C2)cc1	-2.2% (inactive)
COc1ccc2[nH]c(=O)c(C3c4cc(OC)c(OC)cc4CCN3C(=O)c3ccco3)cc2c1 (stereo not given)	-1.5% (inactive)
Cn1cc(CCC(=O)N2CCCC(C(=O)c3ccc(C(C)(C)C)cc3)C2)cn1 (stereo not given)	-0.9% (inactive)
O=C(Nc1cccc(F)c1)NC1CCCc2ccccc21 (stereo not given)	0.6% (inactive)
CCn1c(SCC(=O)Nc2ccc(C)cc2)nc2nc3c(cc2c1=O)CCCC3	-5.9% (inactive)
C/C=C/C(=O)Nc1nnc(C(C)C)s1	-0.2% (inactive)
Cc1cccc(N2CCN(C(C)C(=O)N3CCc4ccccc43)CC2)c1C (stereo not given)	-6.6% (inactive)
CCCCC(NS(=O)(=O)c1ccc(C)cc1)C(=O)Oc1ccc2c3c(c(=O)oc2c1)CCC3 (stereo not given)	-6.2% (inactive)
CCCCN(C(=O)c1ccc(S(=O)(=O)N2CCOCC2)cc1)C1CCS(=O)(=O)C1 (stereo not given)	0.4% (inactive)
CC(C)[C@@H](NC(=O)OC(C)(C)C)C(=O)NCC1CCC(C(=O)N[C@@H](Cc2ccccc2)C(=O)O)CC1 (stereo not given in full)	9% (inactive)
Cc1cccc(C)c1NC(=O)CNC(=O)c1ccc(N2CCOCC2)c([N+](=O)[O-])c1	-3% (inactive)
COC(=O)CSc1ncnc2c1cnn2-c1ccc(C)cc1C	-4.4% (inactive)
Cc1ccc(-n2ncc3c2CC(C)(C)CC3NC(=O)CCc2cnn(C)c2)cc1 (stereo not given)	3% (inactive)
CC1(c2ccc(Cl)cc2)NC(=O)N(CC(=O)c2ccc3c(c2)OCO3)C1=O (stereo not given)	-2.8% (inactive)
Oc1ccccc1N1CCN(C(=S)NCc2ccccc2)CC1	-2.2% (inactive)
CCCc1cc(=O)[nH]c(SCc2ccc(C#N)cc2)n1	2.2% (inactive)
O=C(NC1CCCC1)C(c1ccco1)N(C(=O)c1ccco1)c1ccc(F)cc1 (stereo not given)	-0.3% (inactive)
COc1ccc(N(CCC#N)S(=O)(=O)c2ccc(Cl)cc2)cc1	-0.4% (inactive)
O=C(CN1CCOCC1)Nc1c(Cl)cc(Cl)cc1Cl	3.3% (inactive)
O=C(NN1C(=O)C2CCCCC2C1=O)c1ccco1 (stereo not given)	15.5% (inactive)
C=CCNC(=O)/C=C/c1ccc(C(C)C)cc1	-1.4% (inactive)

SMILES	inhibition
CCC(=O)N1Cc2cc(C(=O)NCc3cccc(F)c3)nc(-c3cccc(C4=CCCC4)c3)c2[C@H]1CCO	-8.3% (inactive)
NC1=NC(=O)C(Cc2cccc(Cl)c2Cl)S1 (stereo not given)	-6.2% (inactive)
COc1cc(OC)cc(-c2c(-c3cccs3)c3cc(-c4ccc(OC)cc4F)ccc3n2C)c1	-3.2% (inactive)
COc1cc(-c2nc(S(=O)(=O)c3ccc(Cl)cc3)c(N(C)C)o2)cc(OC)c1OC	0% (inactive)
Cc1onc(-c2ccccc2Cl)c1C(=O)N(Cc1ccc(N(C)C)cc1)C(C)C	8.3% (inactive)
CC(=O)OCCN(CCCn1c(-c2ccncc2)nc2ccccc21)c1nc(-c2ccc(C)cc2)cs1	41.1% (active)
Cc1ccc(-c2csc(N3CCN(c4cc5c(cc4Cl)nc(-c4ccncc4)n5CCOCCO)CC3)n2)cc1	-0.9% (inactive)
CC(=O)Nc1ccc(S(=O)(=O)NCC(=O)OCC(=O)c2ccc[nH]2)cc1	4.9% (inactive)
COc1ccc(C2c3[nH]c4ccccc4c3CCN2CCCn2cccn2)cc1C (stereo not given)	1.2% (inactive)
CN1CCc2nc(SC(C(=O)O)c3ccccc3)c(C#N)c(-c3cccs3)c2C1 (stereo not given)	-13.7% (inactive)
COCCNc1ncnc2c1nc1n2CCCC1	0.3% (inactive)
Fc1ccccc1OCCCCn1cncn1	7.4% (inactive)
CN(C(=O)c1cccc(NC(=O)Cc2cccc([N+](=O)[O-])c2)c1)C1CCCCC1	2.5% (inactive)
COc1cc(C(=O)NCc2ccc3c(c2)cc(C)n3C)cc(OC)c1OC	34.6% (active)
CCN(CC)C(=O)C1=C(C)N(Cc2ccc(OC)cc2)C(=O)C(CC(=O)NCCCCc2ccccc2)C1 (stereo not given)	-3.9% (inactive)
OC(c1ccccc1)C(CN1CCOCC1)c1ccccc1 (stereo not given)	-9.8% (inactive)
Brc1ccc2ncnc(NCc3cccnc3)c2c1	42.4% (active)
Cc1cc(NCc2cccnc2)no1	4.1% (inactive)
COCc1cc(=O)[nH]c(SC)n1	45% (active)
COc1ccc(N2CCN(C(=O)c3ccccc3NC(=O)C3=C(C)OCCS3)CC2)cc1	1.2% (inactive)
COC(=O)C[n+]1cccc2ccccc21	29.8% (active)
